Seven compounds from ChEMBL document CHEMBL1961873, “Compounds: GSK PKIS; Assays: Nanosyn kinase panel” (2012) can be followed below.

The target in assay [1] is Tyrosine-protein kinase CSK (Homo sapiens) (UniProt P41240). Conditions: at 1 µM.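 Further: each value is an averaged inhibition reading.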
The target of assay [2] is T1, Discoidin domain-containing receptor 2 (Homo sapiens) (UniProt Q16832).
T1 sequence (whole entry): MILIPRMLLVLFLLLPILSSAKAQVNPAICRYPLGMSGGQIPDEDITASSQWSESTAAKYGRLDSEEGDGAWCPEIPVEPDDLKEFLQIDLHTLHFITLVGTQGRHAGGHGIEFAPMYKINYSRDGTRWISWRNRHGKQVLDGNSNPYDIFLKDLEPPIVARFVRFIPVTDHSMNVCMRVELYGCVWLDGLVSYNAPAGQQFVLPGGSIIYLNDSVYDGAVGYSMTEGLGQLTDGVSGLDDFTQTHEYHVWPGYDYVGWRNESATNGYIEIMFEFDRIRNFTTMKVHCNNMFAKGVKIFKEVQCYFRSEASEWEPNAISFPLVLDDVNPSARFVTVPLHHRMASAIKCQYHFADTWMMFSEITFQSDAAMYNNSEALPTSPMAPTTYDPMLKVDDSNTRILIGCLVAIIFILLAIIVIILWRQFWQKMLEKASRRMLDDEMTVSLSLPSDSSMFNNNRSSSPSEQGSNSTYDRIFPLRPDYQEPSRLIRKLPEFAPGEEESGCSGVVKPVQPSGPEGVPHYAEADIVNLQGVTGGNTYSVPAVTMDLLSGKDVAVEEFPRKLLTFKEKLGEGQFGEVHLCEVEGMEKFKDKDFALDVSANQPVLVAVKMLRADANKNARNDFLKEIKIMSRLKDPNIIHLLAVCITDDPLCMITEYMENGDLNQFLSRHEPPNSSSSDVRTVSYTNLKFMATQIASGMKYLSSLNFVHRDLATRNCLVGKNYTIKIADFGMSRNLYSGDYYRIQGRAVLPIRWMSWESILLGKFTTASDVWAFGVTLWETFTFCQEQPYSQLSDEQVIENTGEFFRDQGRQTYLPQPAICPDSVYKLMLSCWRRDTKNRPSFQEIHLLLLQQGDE
Conditions: at 0.1 µM.

The target in assay [3] is T1, Discoidin domain-containing receptor 2 (Homo sapiens). The following applies: at 1 µM.
In assay [4] the target is Epidermal growth factor receptor (Homo sapiens) (UniProt P00533). The following applies: at 0.1 µM.
Epidermal growth factor receptor (Homo sapiens), sequence (P00533 whole entry): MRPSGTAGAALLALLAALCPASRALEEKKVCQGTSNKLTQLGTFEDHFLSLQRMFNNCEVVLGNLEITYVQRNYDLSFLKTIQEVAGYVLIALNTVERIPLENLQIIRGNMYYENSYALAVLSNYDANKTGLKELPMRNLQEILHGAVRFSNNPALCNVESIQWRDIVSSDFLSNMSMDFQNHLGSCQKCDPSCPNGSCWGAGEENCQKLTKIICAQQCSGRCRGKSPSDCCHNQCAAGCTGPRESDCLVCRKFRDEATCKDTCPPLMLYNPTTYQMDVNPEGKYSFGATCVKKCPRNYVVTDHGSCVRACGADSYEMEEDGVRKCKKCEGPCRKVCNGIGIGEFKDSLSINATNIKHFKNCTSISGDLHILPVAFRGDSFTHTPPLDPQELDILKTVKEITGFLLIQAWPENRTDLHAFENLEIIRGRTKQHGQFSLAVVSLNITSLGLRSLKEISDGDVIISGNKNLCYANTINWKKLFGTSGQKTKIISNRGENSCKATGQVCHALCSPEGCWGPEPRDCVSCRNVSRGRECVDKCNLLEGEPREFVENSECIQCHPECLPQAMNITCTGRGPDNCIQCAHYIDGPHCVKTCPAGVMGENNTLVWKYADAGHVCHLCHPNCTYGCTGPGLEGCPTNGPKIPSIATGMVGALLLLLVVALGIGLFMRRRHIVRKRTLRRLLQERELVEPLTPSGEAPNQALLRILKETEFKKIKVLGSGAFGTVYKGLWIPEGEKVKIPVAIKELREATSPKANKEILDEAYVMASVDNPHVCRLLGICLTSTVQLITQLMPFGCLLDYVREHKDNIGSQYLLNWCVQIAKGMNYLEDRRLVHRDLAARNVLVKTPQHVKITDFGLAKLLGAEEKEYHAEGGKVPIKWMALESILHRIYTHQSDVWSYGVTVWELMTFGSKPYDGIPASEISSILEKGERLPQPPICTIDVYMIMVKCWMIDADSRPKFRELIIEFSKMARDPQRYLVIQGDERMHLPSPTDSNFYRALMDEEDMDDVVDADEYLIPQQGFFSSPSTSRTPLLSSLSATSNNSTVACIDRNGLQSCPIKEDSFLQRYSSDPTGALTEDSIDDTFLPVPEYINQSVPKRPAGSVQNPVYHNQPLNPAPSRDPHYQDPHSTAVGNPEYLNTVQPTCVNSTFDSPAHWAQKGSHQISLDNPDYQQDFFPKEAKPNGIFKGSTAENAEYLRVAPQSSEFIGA
Assay [5] has the same target. Conditions: at 1 µM.
Assay [6] has as its system Epidermal growth factor receptor (Homo sapiens), P00533 [L858R]. Conditions: at 0.1 µM.
The test system is the same in assay [7]. Conditions: at 1 µM.
Assay [8] has as its system Epidermal growth factor receptor (Homo sapiens), P00533 [L861Q]. The following applies: at 0.1 µM.
Assay [9] has the same test system. The following applies: at 1 µM.
In assay [10] the test system is Epidermal growth factor receptor (Homo sapiens), P00533 [T790M]. The following applies: at 0.1 µM.
For assay [11] the test system is unchanged. The following applies: at 1 µM.
In assay [12] the test system is Epidermal growth factor receptor (Homo sapiens), P00533 [L858R,T790M]. The following applies: at 0.1 µM.
Epidermal growth factor receptor (Homo sapiens), P00533 [L858R,T790M], sequence (P00533 whole entry T790M/L858R, looked up): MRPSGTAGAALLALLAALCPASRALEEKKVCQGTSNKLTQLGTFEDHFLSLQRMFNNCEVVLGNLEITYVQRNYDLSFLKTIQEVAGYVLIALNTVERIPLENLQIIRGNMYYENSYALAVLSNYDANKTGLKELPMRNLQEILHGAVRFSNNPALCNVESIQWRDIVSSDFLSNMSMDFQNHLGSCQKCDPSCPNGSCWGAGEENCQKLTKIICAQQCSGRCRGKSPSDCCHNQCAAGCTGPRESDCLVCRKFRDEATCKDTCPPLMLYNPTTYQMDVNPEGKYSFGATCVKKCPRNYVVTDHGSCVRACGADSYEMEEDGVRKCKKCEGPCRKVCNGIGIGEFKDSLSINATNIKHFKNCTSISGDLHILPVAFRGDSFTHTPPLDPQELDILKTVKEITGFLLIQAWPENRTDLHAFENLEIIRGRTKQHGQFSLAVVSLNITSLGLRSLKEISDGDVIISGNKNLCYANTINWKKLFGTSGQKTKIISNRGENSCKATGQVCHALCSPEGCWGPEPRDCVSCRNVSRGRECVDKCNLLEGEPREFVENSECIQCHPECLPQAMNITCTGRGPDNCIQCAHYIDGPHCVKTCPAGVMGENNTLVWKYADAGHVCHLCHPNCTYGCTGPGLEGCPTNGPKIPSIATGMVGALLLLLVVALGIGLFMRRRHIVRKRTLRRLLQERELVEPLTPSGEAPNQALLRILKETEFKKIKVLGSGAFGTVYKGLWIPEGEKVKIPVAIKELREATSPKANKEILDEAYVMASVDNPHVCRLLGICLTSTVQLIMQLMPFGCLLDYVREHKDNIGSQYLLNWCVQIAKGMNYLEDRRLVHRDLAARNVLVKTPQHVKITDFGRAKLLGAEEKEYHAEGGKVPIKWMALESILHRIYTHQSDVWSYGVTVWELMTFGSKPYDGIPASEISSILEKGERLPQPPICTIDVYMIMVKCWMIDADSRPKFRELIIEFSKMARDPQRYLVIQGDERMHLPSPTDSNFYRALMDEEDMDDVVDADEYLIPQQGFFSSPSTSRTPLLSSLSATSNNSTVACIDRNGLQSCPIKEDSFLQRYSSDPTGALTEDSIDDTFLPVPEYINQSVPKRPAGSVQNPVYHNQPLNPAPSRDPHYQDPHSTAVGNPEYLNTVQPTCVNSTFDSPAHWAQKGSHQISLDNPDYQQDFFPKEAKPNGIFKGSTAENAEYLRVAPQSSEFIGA
The test system is the same in assay [13]. Conditions: at 1 µM.
For assay [14], the target named is Ephrin type-A receptor 2 (Homo sapiens) (UniProt P29317). Conditions: at 0.1 µM.
Assay [15] has the same target. The following applies: at 1 µM.
Assay [16] concerns the target T2, Ephrin type-A receptor 3 (Homo sapiens) (UniProt P29320).
T2 sequence (whole entry): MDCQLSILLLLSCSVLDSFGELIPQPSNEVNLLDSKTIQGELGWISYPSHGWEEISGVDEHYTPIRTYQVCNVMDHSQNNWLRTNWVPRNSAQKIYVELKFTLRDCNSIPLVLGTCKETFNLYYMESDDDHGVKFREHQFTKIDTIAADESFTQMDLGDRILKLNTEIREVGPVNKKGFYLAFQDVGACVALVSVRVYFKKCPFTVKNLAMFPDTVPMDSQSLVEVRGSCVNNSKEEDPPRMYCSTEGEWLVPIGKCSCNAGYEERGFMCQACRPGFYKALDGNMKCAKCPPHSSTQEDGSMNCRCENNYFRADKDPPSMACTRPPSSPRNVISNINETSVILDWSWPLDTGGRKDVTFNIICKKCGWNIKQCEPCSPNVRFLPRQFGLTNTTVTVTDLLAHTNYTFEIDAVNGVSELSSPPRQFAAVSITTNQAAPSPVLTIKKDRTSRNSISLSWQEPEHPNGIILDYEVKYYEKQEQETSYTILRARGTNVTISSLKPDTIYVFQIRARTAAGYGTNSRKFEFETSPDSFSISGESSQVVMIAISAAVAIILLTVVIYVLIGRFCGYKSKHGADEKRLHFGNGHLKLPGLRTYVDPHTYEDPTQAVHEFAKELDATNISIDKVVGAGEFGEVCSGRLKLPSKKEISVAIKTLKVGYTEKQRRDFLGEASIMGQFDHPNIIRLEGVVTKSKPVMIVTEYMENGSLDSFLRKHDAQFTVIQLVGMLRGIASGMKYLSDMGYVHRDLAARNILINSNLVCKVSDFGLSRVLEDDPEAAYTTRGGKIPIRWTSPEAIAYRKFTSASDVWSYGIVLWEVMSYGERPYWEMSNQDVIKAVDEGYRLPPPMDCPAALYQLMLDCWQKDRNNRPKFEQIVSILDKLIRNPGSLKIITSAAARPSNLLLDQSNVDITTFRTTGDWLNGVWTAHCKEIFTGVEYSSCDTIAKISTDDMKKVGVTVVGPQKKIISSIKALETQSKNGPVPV
Conditions: at 0.1 µM.

The target of assay [17] is T2, Ephrin type-A receptor 3 (Homo sapiens). The following applies: at 1 µM.
Assay [18] concerns the target Ephrin type-A receptor 4 (Homo sapiens) (UniProt P54764). The following applies: at 0.1 µM.
For assay [19] the target is unchanged. Conditions: at 1 µM.
Assay [20] has as its target T3, Ephrin type-B receptor 2 (Homo sapiens) (UniProt P29323).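 Further: reported as mean inhibition of EPHB2, from the GSK PKIS dataset.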
T3 sequence (whole entry): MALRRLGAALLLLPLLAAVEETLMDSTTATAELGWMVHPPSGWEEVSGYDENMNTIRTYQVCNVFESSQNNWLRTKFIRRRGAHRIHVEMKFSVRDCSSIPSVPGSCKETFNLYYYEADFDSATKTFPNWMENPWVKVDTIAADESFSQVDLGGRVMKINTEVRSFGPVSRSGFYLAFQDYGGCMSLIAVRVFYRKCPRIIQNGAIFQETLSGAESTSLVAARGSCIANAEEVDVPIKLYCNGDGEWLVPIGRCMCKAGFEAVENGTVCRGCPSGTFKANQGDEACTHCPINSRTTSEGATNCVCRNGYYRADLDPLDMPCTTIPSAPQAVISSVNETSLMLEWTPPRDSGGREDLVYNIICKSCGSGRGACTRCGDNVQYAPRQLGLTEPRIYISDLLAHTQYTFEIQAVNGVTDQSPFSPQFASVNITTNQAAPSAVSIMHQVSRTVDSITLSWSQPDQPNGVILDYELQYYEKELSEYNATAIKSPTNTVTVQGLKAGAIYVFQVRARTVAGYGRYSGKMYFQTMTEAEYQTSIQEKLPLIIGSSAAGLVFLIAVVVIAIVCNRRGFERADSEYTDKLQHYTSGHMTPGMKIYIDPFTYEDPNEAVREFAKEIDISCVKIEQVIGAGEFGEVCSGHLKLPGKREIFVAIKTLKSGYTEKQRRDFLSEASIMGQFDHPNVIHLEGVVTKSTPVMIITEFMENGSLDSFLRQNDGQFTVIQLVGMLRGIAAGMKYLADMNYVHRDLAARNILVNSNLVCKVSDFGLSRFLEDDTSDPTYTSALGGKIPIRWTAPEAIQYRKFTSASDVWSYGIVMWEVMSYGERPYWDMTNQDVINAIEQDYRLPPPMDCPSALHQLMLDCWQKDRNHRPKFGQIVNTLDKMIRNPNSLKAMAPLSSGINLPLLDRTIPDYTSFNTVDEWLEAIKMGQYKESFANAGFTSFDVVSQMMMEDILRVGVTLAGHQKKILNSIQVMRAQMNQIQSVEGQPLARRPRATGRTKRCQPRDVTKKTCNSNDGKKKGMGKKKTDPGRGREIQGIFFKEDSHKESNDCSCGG
Conditions: at 0.1 µM.

Several values for one entry are separate records, joined by “and”; a condition that tells them apart may be missing. Identical values can stand only once.

Epidermal growth factor receptor (Homo sapiens), P00533 [L858R], sequence (P00533 whole entry L858R): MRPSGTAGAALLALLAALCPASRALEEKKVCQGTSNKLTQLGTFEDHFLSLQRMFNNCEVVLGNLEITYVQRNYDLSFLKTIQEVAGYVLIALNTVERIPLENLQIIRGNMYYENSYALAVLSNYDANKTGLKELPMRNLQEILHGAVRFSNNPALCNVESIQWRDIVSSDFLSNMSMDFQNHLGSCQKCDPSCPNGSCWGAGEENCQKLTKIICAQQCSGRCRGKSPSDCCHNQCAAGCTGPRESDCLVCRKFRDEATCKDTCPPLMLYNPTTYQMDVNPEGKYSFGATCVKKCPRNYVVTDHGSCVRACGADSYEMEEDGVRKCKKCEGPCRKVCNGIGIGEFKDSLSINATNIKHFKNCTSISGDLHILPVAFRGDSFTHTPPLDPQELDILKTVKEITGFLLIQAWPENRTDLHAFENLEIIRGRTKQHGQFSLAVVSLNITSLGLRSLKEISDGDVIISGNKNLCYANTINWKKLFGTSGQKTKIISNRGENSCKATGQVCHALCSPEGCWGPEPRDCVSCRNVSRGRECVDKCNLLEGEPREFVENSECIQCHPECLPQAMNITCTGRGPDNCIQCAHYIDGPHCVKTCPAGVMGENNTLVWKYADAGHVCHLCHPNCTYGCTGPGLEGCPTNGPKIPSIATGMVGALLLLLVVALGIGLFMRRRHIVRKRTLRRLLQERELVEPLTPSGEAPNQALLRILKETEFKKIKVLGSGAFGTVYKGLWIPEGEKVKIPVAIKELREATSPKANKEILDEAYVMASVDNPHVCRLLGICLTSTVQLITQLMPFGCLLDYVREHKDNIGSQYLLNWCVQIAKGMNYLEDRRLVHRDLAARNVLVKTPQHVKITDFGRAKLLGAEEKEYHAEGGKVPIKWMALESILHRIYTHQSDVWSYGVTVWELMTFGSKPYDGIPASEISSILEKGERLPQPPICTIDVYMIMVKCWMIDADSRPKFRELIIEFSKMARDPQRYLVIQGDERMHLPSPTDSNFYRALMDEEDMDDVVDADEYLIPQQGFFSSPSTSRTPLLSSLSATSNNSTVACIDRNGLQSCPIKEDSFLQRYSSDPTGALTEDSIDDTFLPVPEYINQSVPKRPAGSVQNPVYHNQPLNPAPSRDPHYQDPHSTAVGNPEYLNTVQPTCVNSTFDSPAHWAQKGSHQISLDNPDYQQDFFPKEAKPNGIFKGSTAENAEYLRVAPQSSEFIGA
Epidermal growth factor receptor (Homo sapiens), P00533 [L861Q], sequence (P00533 whole entry L861Q): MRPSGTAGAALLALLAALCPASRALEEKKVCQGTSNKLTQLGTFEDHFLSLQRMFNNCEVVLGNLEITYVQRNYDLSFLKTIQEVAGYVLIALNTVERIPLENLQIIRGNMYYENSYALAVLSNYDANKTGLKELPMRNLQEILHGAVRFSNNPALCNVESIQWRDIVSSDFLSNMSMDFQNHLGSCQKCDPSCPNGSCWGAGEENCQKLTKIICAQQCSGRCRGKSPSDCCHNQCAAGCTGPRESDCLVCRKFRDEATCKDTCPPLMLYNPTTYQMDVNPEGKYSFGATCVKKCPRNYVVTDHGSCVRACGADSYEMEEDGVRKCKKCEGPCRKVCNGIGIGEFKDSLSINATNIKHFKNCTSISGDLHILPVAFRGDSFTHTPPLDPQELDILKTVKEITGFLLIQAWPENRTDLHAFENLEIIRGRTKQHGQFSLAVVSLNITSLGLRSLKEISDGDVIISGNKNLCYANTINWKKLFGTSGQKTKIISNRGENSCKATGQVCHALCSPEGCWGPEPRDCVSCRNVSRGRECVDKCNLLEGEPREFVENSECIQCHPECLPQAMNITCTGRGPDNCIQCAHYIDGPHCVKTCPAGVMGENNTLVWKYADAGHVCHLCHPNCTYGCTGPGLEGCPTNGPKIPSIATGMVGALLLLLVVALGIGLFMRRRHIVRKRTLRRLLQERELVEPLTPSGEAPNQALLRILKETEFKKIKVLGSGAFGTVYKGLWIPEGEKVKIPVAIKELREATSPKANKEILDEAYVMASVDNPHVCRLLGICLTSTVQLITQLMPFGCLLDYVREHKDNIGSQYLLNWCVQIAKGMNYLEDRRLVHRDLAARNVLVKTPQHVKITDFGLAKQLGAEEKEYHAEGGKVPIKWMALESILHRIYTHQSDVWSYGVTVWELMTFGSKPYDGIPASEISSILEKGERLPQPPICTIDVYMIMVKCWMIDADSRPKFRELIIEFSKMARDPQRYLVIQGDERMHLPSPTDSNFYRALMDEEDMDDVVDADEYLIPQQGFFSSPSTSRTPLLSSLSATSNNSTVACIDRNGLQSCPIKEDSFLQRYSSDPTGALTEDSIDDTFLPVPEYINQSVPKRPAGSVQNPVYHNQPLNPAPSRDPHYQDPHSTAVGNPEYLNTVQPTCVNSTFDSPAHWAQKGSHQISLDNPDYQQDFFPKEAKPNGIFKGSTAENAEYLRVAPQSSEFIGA

In the case of `NC(=O)c1ccc2c(-c3ccnc(NCCCO)n3)c(-c3ccc(F)cc3)nn2c1`, the inhibition in assay [1] amounted to 7.7%; in assay [2], 4.1%; in [3] it was 22.4%; in assay [4] it was 1.88%; in [5], 17.3%; in assay [6], 10.1%. Besides, the inhibition worked out at 50.6% in [7]; 4.58% in assay [8]; 16.6% in [9]; 2.86% in assay [10]; 2.72% in [11]; 4.41% in [12]. The inhibition in assay [13] was 6.91%; in [14] it was 2.54%; in assay [15] it was 7.54%; in [16] it was 5.24%; in assay [17] it was 7.21%; in assay [18] it was 11.8%. For the same compound, the figures for the inhibition in [19] and in assay [20] were 29.7% and 9.21%, respectively.
Regarding `COc1cccc(Nc2nccc(-c3cnn4ncccc34)n2)c1`, the inhibition in assay [1] was 11.8%; in [2] it was 0.85%; in [3], 4.16%; in assay [4], -2.03%; in assay [5], 5.8%; in assay [6] it was 2.1%. For the same compound, the inhibition in assay [7] was 9.34%; in assay [8], 1.66%; in [9] it was 3.56%; in assay [10] it was 1.52%; in [11], 1.13%; in assay [12], 4.75%. Moreover, the inhibition in assay [13] was 9.99%; in assay [14], 1.1%; in assay [15] it was 12.2%; in assay [16], 4.37%; in assay [17] it was 8.81%; in [18], 9.73%. The inhibition in assay [19] was 36.6%; in assay [20], 9.43%.
On to `COc1cc(N2CCN(C(C)C)CC2)ccc1Nc1nc(Nc2cccc3ncccc23)c2cc[nH]c2n1`, for which the inhibition is -2.41% in assay [1]; 4.81% in assay [2]; 8.24% in assay [3]; 1.36% in assay [4]; 2.64% in assay [5]; -1.25% in assay [6]. Also, the inhibition was 3.3% in assay [7]; -0.92% in assay [8]; 0.99% in [9]; -1.02% in [10]; 10.3% in assay [11]; 1.03% in assay [12]. Further, the inhibition was 35.2% in [13]; -1.62% in [14]; -2.47% in [15]; 0.15% in assay [16]; 3.49% in [17]; 0.21% in assay [18]. Further, the values for the inhibition in [19] and in assay [20] were 0.38% and 5.06%, respectively.
On to `CC1=C(C(=O)Nc2ccc3[nH]ncc3c2)C(c2ccc(F)cc2)N=C(c2ccc(C(F)(F)F)nc2)N1` (stereo not given), for which the inhibition in assay [1] came to 6.65%; in [2], 1.54%; in assay [3], 6.22%; in assay [4], 3.43%; in assay [5] it was 7.73%; in assay [6], 4.85%. Besides, the inhibition in assay [7] amounted to 6.69%; in [8] it was 2.32%; in [9], 2.72%; in [10] it was 0.14%; in assay [11], 0.81%; in assay [12], 4.44%. The inhibition is -0.48% in assay [13]; -1.16% in assay [14]; -0.31% in assay [15]; 3.49% in [16]; 3.54% in assay [17]; 5.75% in [18]. The inhibition in [19] amounted to 6.21%; in assay [20] it was 8.47%.
For `Nc1nccc(-c2c(-c3ccc(F)cc3)ncn2C2CCNCC2)n1`, the inhibition in [1] was -3.76% and 3.13%; in assay [2], -1.68% and 1.35%; in assay [3], 0.32%; in assay [4] it was -0.4% and 2.01%; in assay [5], 5.66% and 6.46%; in [6], -0.59% and 2.85%. Moreover, the inhibition in assay [7] was 6.1% and 10.9%; in assay [8], -3.23% and 1.91%; in [9] it was 1.42% and 4.42%; in assay [10], -2.84% and -2.65%; in assay [11], -1.82% and -1.43%; in assay [12], -3.77% and -2.58%. The inhibition in assay [13] is -3.38% and 2.32%; in assay [14], -1.11% and -2.31%; in [15], -3.3% and -3.19%; in assay [16], -5.79% and -0.55%; in [17], -3.63% and 1.63%; in assay [18], -7.34% and 0.75%. For the same compound, the inhibition in [19] is -6.76% and 4.23%; in assay [20] it was -3.07% and 5.6%.
In the case of `NS(=O)(=O)c1ccc(N/N=C2\C(=O)Nc3cccc(CCc4ccncc4)c32)cc1`, the inhibition in assay [1] is 0.36%; in [2], 1.26%; in [3], 1.42%; in assay [4], 4.28%; in assay [5], 6.81%; in assay [6] it was -0.53%. Besides, the inhibition in [7] is 3.04%; in assay [8], -0.31%; in [9] it was 0.15%; in assay [10], 0.27%; in [11], 0.76%; in [12] it was -0.13%. The inhibition is 1.83% in assay [13]; -2.9% in assay [14]; -1.98% in assay [15]; 0.59% in assay [16]; 0.71% in [17]; 3.79% in assay [18]. Also, the inhibition worked out at 5.47% in assay [19] and 4.47% in [20].
For the compound `Cc1ccc(-c2cc3c(NC(=O)C4CC4)ncnc3o2)cc1`, the inhibition stood at 2.78% in [1]; 0.26% in [2]; 1.45% in [3]; 3.75% in assay [4]; 8.67% in [5]; 3.53% in assay [6]. For the same compound, the inhibition is 2.75% in assay [7]; 2.3% in [8]; 4.69% in assay [9]; 1.98% in assay [10]; 0.67% in assay [11]; 1.96% in assay [12]. For the same compound, the inhibition came out at 5.94% in assay [13]; 3.08% in [14]; 7.49% in assay [15]; 3.73% in assay [16]; 5.51% in assay [17]; 8.88% in assay [18]. In addition, the inhibition in [19] was determined as 20.5%; in assay [20] it was 9.13%.

A word on the inhibition: it is the drop in the measured response relative to a control, in per cent.
